Experimental findings from PubChem BioAssay (NCATS) are described below.

Molecules are shown by their SMILES. Results filed as inconclusive are left out. A call without a number means that no potency is given here. Unmarked numbers belong to inactive results. Active and inactive are the calls of the source. The call rests on the fitted dose curve; in most records, active means well fitted cell-killing curve with a large enough effect; inconclusive means small, poorly fitted or top-dose-only effect, or effect the other way; inactive means no such curve, though single readings can be large or run the other way.
Potency means the concentration at half of the fitted maximal effect.

The test is described as follows: Viability qHTS for spleen associated tyrosine kinase inhibitor (SYKi) naive MV4-11 cells (AID 1963823). Further: nearly all actives have a fitted effect of over 40% in size. Particulars: MV4-11 AML viability, CellTiter-Glo luminescence, 72 h; series mostly up to 45 µM. The source says: Department of Medicine, Hematology/Oncology
University Hospital Frankfurt, Germany.
Trials have shown promising clinical activity of the selective SYK inhibitor entospletinib in patients with high expressing HOXA9/MEIS1 acute leukemias. As the development of resistance mechanisms is a common problem in the use of targeted drugs, we performed a chemical library screen to identify drug sensitivities in SYK inhibitor resistant AML cells. […] Glucocorticoids are potent immunosuppressants which work in part by inhibiting the transcription of cytokine genes.
Described herein is a viability screen to look for activity in the SYK inhibitor naive cell line against four NCATS compound libraries (MIPE 5.0, NPC, NPACT, and Kinase) totaling 11372 compounds. Active hits were reacquired for confirmation and further secondary assay testing.
SEQUENCE No. (e.g., 1, 2, 3, etc.); […] (e.g., Cells, Incubation, Reagent, etc.); VALUE; DESCRIPTION.
1; Media; 2uL; white, solid-bottom Corning assay plate.
2; Compounds; 23nL; Echo acoustic dispenser.
3; Cell; 5uL; 500 cells per well.
4: Incubation; 72hr; 37 C, 5% CO2, 95% humidity.
5; Reagent; 3uL; CellTiter-Glo reagent (Promega).
6; Incubation; 10min; room temperature.
7; Detection; Luminescence; ViewLux plate reader (PerkinElmer).
NOTES (numbers refer to Sequence numbers above
1. Quantitative high-throughput screening (qHTS) of small molecule compounds was conducted on naive SYKi MV4-11 cell line.
2. Twenty-three nanoliter of small molecule compounds were added to each assay plates using the Echo acoustic dispenser (Beckman Coulter).
3. Cells were seeded into the assay plates at a final density of 500 cells in 5uL of media per well using the Multi-drop Combi dispenser.
4. Plates were covered with stainless steel gasketed lids and incubated for 72 hours at standard cell culture conditions.
5. Viability was assessed by adding 3uL of CellTiter-Glo detection reagent (Promega).
6. Plates were covered with gasket lids and incubated for 10 minutes at room temperature.
7. Luminescence was measured on a ViewLux plate reader (PerkinElmer).
(Quantitative high-throughput screening tests each substance at several concentrations.)
Consider `CC(C)(C)C(O)/C=C/c1ccc2c(c1)OCO2` (stereo not given), for which the Potency entry was “inactive”.

With `CN1CCN(c2c(F)cc3c(=O)c(C(=O)O)cn4c3c2OCN4C)CC1`, the Potency entry was “inactive”.

In the case of `O=C(O)C(=O)Nc1cccc(-c2nn[nH]n2)c1`, the Potency entry is “inactive”.

With `C[C@@H]1O[C@@H](O[C@H]2[C@H](O[C@H]3CC[C@@]4(C)C(CC[C@]5(C)C4CC=C4[C@@H]6CC(C)(C)CC[C@]6(C(=O)O[C@@H]6OC[C@H](O)[C@H](O)[C@H]6O[C@@H]6O[C@@H](C)[C@H](O[C@@H]7O[C@H](CO)[C@@H](O)[C@H](O)[C@H]7O)[C@H](O)[C@H]6O)[C@H](O)C[C@]45C)C3(C)C)O[C@H](CO)[C@@H](O[C@@H]3OC[C@@H](O)[C@H](O)[C@H]3O)[C@@H]2O)[C@H](O)[C@H](O)[C@H]1O` (stereo not given in full), the viability (% of control) is 79.8% [at 9.25 µM].

Consider `COc1cc(-c2cn(C)c(=O)c3cnccc23)cc(OC)c1CN(C)C`, for which the Potency entry is “inactive”.

Take `CO/N=C(/C(=O)N[C@@H]1C(=O)N2C(C(=O)[O-])=C(C[n+]3ccn4ncccc43)CS[C@H]12)c1nsc(N)n1`: the Potency entry was “inactive”.

Turning to `CC(C)=CCC/C(C)=C/CO`, the Potency entry is “inactive”.

For the compound `O=C(C1=CCN2c3c(cccc31)OC[C@H]2CN1CCOCC1)c1cccc2ccccc12`, the Potency was 14.6 µM (active).

Turning to `CC1(C)CC[C@]2(C(=O)O)[C@H](O)C[C@]3(C)C(=CCC4[C@@]5(C)CC[C@H](O[C@@H]6O[C@H](CO[C@@H]7OC[C@H](O)[C@H](O)[C@H]7O[C@@H]7OC[C@H](O)[C@H](O)[C@H]7O)[C@@H](O)[C@H](O)[C@H]6O)C(C)(C)C5CC[C@]43C)[C@@H]2C1` (stereo not given in full), the viability (% of control) was 57.5% [at 9.25 µM].

For the compound `COc1ccc2c(c1)CCCC2=O`, the Potency result is “inactive”.

For `C[C@H]1CC[C@@H]2N(C1)C[C@@H]1[C@H]([C@@H](O)[C@H](O)[C@]3(O)[C@H]1C[C@@]14OC5(O)[C@@H](C[C@@H](O)[C@@H]31)[C@]4(C)CC[C@@H]5O)[C@]2(C)O`, the Potency entry was “inactive”.

As for `Cc1cnc(NC(=O)c2cc(Oc3cnc(C(=O)N(C)C)nc3)c3cc(C)oc3c2)cn1`, the Potency entry was “inactive”.

`COC(=O)C1=COC(OC2OC(CO)C(O)C(O)C2O)C2C1CC(OC(=O)C(O)CC(=O)O)C2C` (stereo not given): the Potency result was “inactive”.

Turning to `COc1cc(/C=C2\CCCN([C@@H](C)c3ccc(F)cc3)C2=O)ccc1-n1cnc(C)c1`, the Potency is 9.2 µM (active).

With `O=C(c1ccc(Cl)c([N+](=O)[O-])c1)N1CCN(c2ccccc2F)CC1`, the Potency is 23.1 µM (active).

In the case of `CCCCN(CCCC)C(=O)CN1C[C@H](c2ccc3c(c2)OCO3)[C@@H](C(=O)O)[C@@H]1c1ccc(OC)cc1`, the Potency is 16.6 µM (active).

With `C=CC(=O)Nc1cccc(C)c1Nc1ncc2cc(-c3c(Cl)c(OC)cc(OC)c3Cl)ccc2n1`, the Potency is 1.03 µM (active).

For `CCN(CC)CCCCNc1ncc2cc(-c3c(Cl)cccc3Cl)c(NC(=O)NC(C)(C)C)nc2n1`, the Potency is 0.517 µM (active).

In the case of `CC1=C2C[C@H]3O[C@@]3(C)CCC3O[C@@]3(C)C[C@@]2(O)OC1=O` (stereo not given in full), the Potency result is “inactive”.

As for `CC(C)C[C@@H](C(=O)N[C@H](C(=O)OC1CCCC1)c1ccccc1)[C@H](O)C(=O)NO`, the Potency is 0.372 µM (active).

Consider `O=C(/C=C/c1ccccc1)OCC1=CC[C@@H]2C(C(=O)O)=CO[C@@H](O[C@@H]3O[C@H](CO)[C@@H](O)[C@H](O)[C@H]3O)[C@H]12`, for which the Potency result is “inactive”.

On to `Clc1cccc(-c2nnnn2Cc2cccnc2)c1Cl`, for which the Potency result was “inactive”.

For the compound `C[C@H](NC(=O)CCc1nc2ccccc2c(=O)[nH]1)c1ccccc1`, the Potency entry was “inactive”.

As for `C[C@H](NC(=O)/C(C#N)=C/c1cccc(Br)n1)c1ccccc1`, the Potency is 3.72 µM (active).

As to `C=CC(C)(O)CC/C=C(/C)C(=O)OC1C(OC2OCC(OC3OC(CO)C(O)C(O)C3O)C(OC3OCC(O)C(OC4OC(C)C(O)C(O)C4O)C3O)C2O)COC(OC(=O)C23CCC(C)(C)CC2C2=CCC4C5(C)CCC(OC6OC(CO)C(OC7OC(CO)C(O)C(OC8OCC(O)C(O)C8O)C7O)C(O)C6O)C(C)(C)C5CCC4(C)C2(C)CC3O)C1O` (stereo not given), the viability (% of control) was 68.9% [at 4.97 µM].

Regarding `CCC(=O)c1cc(-c2ccc(Cl)cc2)n(-c2ccc(S(N)(=O)=O)cc2)c1C`, the Potency was 20.6 µM (active).

`O=C(Nc1cccc(C(F)(F)F)c1)c1ccccc1NCc1ccncc1`: the Potency was 8.2 µM (active).

Take `C[C@@H]1O[C@@H](O[C@H]2[C@H](OC(=O)[C@]34CCC(C)(C)C[C@H]3C3=CCC5[C@@]6(C)C[C@H](O)[C@H](O[C@@H]7O[C@H](CO)[C@@H](O)[C@H](O)[C@H]7O)[C@@](C)(CO)C6[C@H](O)C[C@@]5(C)[C@]3(C)C[C@H]4O)OC[C@H](O)[C@@H]2O)[C@H](O)[C@H](O)[C@H]1O[C@@H]1OC[C@@H](O)[C@H](O[C@H]2OC[C@](O)(CO)[C@H]2O)[C@H]1O` (stereo not given in full): the viability (% of control) is 84.5% [at 9.25 µM].

As for `CC1CCC2(NC1)OC1C(O)C3C4CCC5CC(O[C@@H]6O[C@H](CO)[C@@H](O)[C@H](O)[C@H]6O[C@@H]6O[C@@H](C)[C@H](O)[C@@H](O)[C@H]6O)CCC5(C)C4CCC3(C)C1C2C` (stereo not given in full), the Potency entry was “inactive”.

As for `N#Cc1ccc2ncnc(NCCc3ccccc3)c2c1`, the Potency was 8.2 µM (active).

`CC1=NS(=O)(=O)c2cc(Cl)ccc2N1`: the Potency entry is “inactive”.

With `CNc1nc(Cc2ccccc2)nc2c1CCNC[C@@H]2C`, the Potency result is “inactive”.

Take `Cc1cc(OCc2nnc(SC3CCCC3)n2-c2cccnc2)ccc1-c1ccc(S(C)(=O)=O)cc1`: the Potency is 0.184 µM (active).

`C=C1C(=O)OC2/C=C(/C)CC/C=C(/C)CCC12` (stereo not given): the Potency is 8.33 µM (active).

For the compound `CC(=O)C1=C(O)C=C2Oc3c(C(C)=O)c(O)c(C)c(O)c3[C@]2(C)C1=O`, the Potency result is “inactive”.

Turning to `C/C=C/[C@@H]1C=C[C@@H]2C[C@H](C)CC[C@H]2[C@]1(C)/C(O)=C1/C(=O)[C@@H](CO)N(C)C1=O`, the Potency was 14.3 µM (active).

Turning to `CN[C@@H](C)C(=O)N[C@H]1CN(C(=O)CC(C)C)CC[C@H]2CC[C@@H](C(=O)NC(c3ccccc3)c3ccccc3)N2C1=O`, the Potency entry was “inactive”.

Consider `CC(=O)N1CCN([C@H]2CCN(C(=O)N(C)[C@H](C)c3cc(C(F)(F)F)cc(C(F)(F)F)c3)[C@@H](c3ccc(F)cc3C)C2)CC1`, for which the Potency was 14.6 µM (active).

For `C=CC1(C)CC(OC(=O)/C(C)=C\COC(C)=O)C(C(=C)C(=O)O)C(O)C1C(=C)CO` (stereo not given), the Potency entry was “inactive”.

Regarding `O=C(NCCN1CCCC1)c1cc(-c2ccc(CN3CCOCC3)cc2)nc2ccc(F)cc12`, the Potency result was “inactive”.
